# Experimental data: PubChem BioAssay (NCATS)
# Records with an inconclusive call do not appear. The list shows a part of the results. Active and inactive are the calls of the source. Unless noted, the call rests on the fitted dose curve; in most records, active means well fitted curve in the direction sought with a large enough effect; inconclusive means small, poorly fitted or top-dose-only effect, or another doubt; inactive means no such curve, though single readings can be large; an effect the other way counts as inactive or inconclusive.
# How the values were obtained:
# [1] = qHTS profiling for inhibitors of Plasmodium falciparum (3D7) proliferation (AID 743322);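 further: infected erythrocytes exposed to compound for 72 h before lysis; 100% = DMSO vehicle wells and 0% = 0.29 µM artemisinin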; conditions: P. falciparum 3D7 proliferation; at 28.7 µM (top of the series) unless noted
# Summary of the method: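 Parasite DNA was quantified by SYBR Green I fluorescence (ex 485, em 535 nm) after overnight lysis in saponin/Triton buffer at room temperature. Cultures at 0.3% parasitemia and 2.5% hematocrit were first exposed to compound for 72 h at 37 C; signals were normalised to artemisinin (0.29 uM) and vehicle wells.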
# [2] = qHTS profiling for inhibitors of Plasmodium falciparum (DD2) proliferation (AID 743323; call rule not given here); conditions: lower = more inhibition; at 28.7 µM (top of the series) unless noted
# Summary of the method: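 Parasite proliferation measured via DNA-dye fluorescence, as uninfected erythrocytes lack DNA. Cultures at 0.3% parasitemia and 2.5% hematocrit incubated 72 h with compound; signal scaled between vehicle and 0.29 uM artemisinin wells.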
# [3] = qHTS profiling for inhibitors of Plasmodium falciparum (HB3) proliferation (AID 743324); conditions: Plasmodium falciparum HB3 blood-stage proliferation; at 28.7 µM (top of the series) unless noted;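 further: 100% = DMSO vehicle wells and 0% = artemisinin-treated control wells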
# Summary of the method: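 SYBR Green fluorescence (485 ex/535 em) of lysed cultures, incubated overnight at room temperature in the dark, quantifies parasite DNA. Infected erythrocytes at 0.3% parasitemia and 2.5% hematocrit were exposed 72 h; values normalized to DMSO and 0.29 uM artemisinin controls.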
# [4] = biological target: Tyrosine-protein kinase Yes (Homo sapiens) (UniProt P07947); test: qHTS for small molecule inhibitors of Yes1 kinase: Primary Screen (AID 686947); conditions: Yes1 kinase biochemical qHTS inhibition; further: potency means the concentration at half of the fitted maximal effect; nearly all actives have a fitted effect of over 60% in size
# Chain of Tyrosine-protein kinase Yes (Homo sapiens) (P07947 whole entry, looked up): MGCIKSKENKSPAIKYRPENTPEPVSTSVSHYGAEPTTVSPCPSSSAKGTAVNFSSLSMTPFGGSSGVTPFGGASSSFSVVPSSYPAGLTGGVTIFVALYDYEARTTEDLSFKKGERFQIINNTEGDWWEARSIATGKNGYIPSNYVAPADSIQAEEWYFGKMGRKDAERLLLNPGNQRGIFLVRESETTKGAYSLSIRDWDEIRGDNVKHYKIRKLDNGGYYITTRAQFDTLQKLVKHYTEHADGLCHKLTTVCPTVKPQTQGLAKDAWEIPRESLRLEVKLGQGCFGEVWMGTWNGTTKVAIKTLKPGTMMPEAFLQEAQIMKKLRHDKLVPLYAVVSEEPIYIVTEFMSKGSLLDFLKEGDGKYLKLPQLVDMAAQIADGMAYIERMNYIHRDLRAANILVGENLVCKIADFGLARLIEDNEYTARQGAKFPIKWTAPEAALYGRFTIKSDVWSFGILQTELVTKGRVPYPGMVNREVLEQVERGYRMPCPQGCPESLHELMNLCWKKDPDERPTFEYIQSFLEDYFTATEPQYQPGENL
# Summary of the method: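 ADP-Glo luminescence reports ADP formed by 4 nM Yes1 phosphorylating poly(E4Y) (0.3 mg/mL) with 0.1 mM ATP for 60 min at room temperature, following 20 min compound preincubation; normalised between DMSO wells with and without enzyme.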
# [5] = qHTS for small molecule inhibitors of Yes1 kinase: Counter Assay (AID 686950);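 further: no kinase present so only ADP-Glo detection of a fixed ADP amount is tested; luminescence from ADP-Glo reporting ADP in a fixed ATP and ADP mixture; 0% = DMSO wells with ATP plus ADP and -100% = ATP-only wells without ADP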
# Summary of the method: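 ADP-Glo luminescence read after a 60 min room-temperature incubation of compound with an ATP/ADP mix (0.08 mM/0.02 mM) and no kinase, following a 20 min compound preincubation. Signal scaled between ATP+ADP (max) and 0.1 mM ATP-only (min) wells; Tris pH 7.5, Mg2+, DTT.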
# [6] = biological target: Flap endonuclease 1 (Homo sapiens) (UniProt P39748); test: qHTS Assay for the Inhibitors of FEN1: Confirmatory Assay for Cherry-picked Compounds (AID 720498); conditions: FEN1 flap cleavage, TAMRA/BHQ2 fluorogenic DNA substrate; further: potency means the concentration at half of the fitted maximal effect; nearly all actives have a fitted effect of over 60% in size
# Chain of Flap endonuclease 1 (Homo sapiens) (P39748 whole entry, looked up): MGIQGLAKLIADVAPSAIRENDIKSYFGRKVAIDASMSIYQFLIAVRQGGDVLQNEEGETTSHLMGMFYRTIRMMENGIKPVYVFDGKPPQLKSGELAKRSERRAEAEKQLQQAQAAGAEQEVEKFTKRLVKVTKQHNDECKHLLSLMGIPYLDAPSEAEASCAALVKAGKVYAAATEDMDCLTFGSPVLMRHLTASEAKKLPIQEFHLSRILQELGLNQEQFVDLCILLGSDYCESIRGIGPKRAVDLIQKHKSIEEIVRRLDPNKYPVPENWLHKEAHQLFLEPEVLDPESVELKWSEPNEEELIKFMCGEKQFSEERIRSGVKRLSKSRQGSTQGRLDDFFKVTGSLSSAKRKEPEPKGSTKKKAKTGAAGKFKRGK
# Summary of the method: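 Human FEN1 (10 nM reagent) was preincubated with compounds for 15 min at room temperature, then 50 nM final double-flap DNA substrate (5'-TAMRA flap, BHQ-2 quencher strand) was added. Fluorescence (ex 525/em 598 nm) was read at 0 and 15 min.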
# [7] = biological target: DNA polymerase eta (Homo sapiens) (UniProt Q9Y253); test: qHTS for Inhibitors of Polymerase Eta: Confirmatory Assay for Cherry-picked Compounds (AID 720502); conditions: Pol eta primer extension, TAMRA/BHQ fluorescence, 10 min; further: potency means the concentration at half of the fitted maximal effect
# Chain of DNA polymerase eta (Homo sapiens) (Q9Y253 whole entry, looked up): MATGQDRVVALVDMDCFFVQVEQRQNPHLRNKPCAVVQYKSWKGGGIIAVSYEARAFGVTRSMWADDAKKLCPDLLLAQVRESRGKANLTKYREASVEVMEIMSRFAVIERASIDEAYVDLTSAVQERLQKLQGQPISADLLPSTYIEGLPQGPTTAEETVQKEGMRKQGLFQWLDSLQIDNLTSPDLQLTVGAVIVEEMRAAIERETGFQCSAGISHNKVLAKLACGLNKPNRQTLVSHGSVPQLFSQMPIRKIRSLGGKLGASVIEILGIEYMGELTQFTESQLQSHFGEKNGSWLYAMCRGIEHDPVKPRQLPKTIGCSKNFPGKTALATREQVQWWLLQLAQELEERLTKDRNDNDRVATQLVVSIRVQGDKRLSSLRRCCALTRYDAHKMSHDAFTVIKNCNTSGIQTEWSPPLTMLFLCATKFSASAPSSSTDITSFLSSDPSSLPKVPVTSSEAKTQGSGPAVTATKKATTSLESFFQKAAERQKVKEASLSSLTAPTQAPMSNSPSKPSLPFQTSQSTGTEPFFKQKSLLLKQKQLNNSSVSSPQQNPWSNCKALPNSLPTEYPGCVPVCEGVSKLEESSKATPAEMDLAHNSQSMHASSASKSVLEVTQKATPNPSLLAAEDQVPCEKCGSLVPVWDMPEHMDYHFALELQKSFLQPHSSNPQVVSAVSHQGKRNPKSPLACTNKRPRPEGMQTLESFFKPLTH
# Summary of the method: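 Strand-displacement fluorescence (525 nm excitation, 598 nm emission) was read kinetically at 0 and 10 min after adding 50 nM final TAMRA-reporter/BHQ-2-template substrate. Beforehand, 10 nM Pol eta had been exposed to compound for 15 min at room temperature.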
# [8] = qHTS assay for small molecule activators of the nuclear factor-kappa B (NF-kB) signaling pathway (AID 651749; active means well fitted activation curve with a large enough effect in the signal ratio; the % refers to the signal ratio; further: potency means the concentration at half of the fitted maximal effect); conditions: NF-kB-bla ME-180 cells, beta-lactamase FRET ratio, 16 h; activation: stronger effect = higher value
# Summary of the method: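 Activation measured after 16 hr compound treatment at 37C, 5% CO2, of 2,000 ME-180 cells/well stably expressing an NF-kB response element–driven beta-lactamase reporter, via FRET-disruption fluorescence.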
# [9] = qHTS assay for small molecule agonists of the antioxidant response element (ARE) signaling pathway measured by Nrf2-dependant transcriptional activity (AID 720636; active means well fitted curve in the direction sought with a large enough effect in the repeat runs; an effect the other way counts as inactive or inconclusive;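 further: HepG2 cells with an ARE-driven luciferase reporter; % of control where 0% means no effect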)
# Summary of the method: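 First, ARE-luc HepG2 cells attached for 6 hr at 37 C in 1% dialyzed FBS medium. Next, compound or DMSO was added and incubated 16 hr. Finally, ONE-Glo reagent was added and luminescence measured after 30 min.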
# [10] = qHTS assay for small molecule agonists of the antioxidant response element (ARE) signaling pathway measured by Nrf2-dependant transcriptional activity - cell viability counter screen (AID 720653; active means well fitted curve in the direction sought with a large enough effect in the repeat runs; an effect the other way counts as inactive or inconclusive; further: potency means the concentration at half of the fitted maximal effect); conditions: ARE-bla HepG2 viability, CellTiter-Glo ATP luminescence, 16 h; max response: stronger effect = lower value
# Summary of the method: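 Cytotoxicity counter screen: intracellular ATP quantified by CellTiter-Glo luminescence in the same ARE-bla HepG2 plates, after 16 h compound exposure and a 2 h beta-lactamase substrate step.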
# [11] = biological target: Cytochrome P450 2C9 (Homo sapiens) (UniProt P11712); test: qHTS Assay for Inhibitors and Substrates of Cytochrome P450 2C9 (AID 883); further: nearly all actives have a fitted effect of over 60% in size; further: potency means the concentration at half of the fitted maximal effect; on activity change, negative = inhibition: on the % scale 0 is the no-effect control and ±100 the full control effect
# Chain of Cytochrome P450 2C9 (Homo sapiens) (P11712 whole entry, looked up): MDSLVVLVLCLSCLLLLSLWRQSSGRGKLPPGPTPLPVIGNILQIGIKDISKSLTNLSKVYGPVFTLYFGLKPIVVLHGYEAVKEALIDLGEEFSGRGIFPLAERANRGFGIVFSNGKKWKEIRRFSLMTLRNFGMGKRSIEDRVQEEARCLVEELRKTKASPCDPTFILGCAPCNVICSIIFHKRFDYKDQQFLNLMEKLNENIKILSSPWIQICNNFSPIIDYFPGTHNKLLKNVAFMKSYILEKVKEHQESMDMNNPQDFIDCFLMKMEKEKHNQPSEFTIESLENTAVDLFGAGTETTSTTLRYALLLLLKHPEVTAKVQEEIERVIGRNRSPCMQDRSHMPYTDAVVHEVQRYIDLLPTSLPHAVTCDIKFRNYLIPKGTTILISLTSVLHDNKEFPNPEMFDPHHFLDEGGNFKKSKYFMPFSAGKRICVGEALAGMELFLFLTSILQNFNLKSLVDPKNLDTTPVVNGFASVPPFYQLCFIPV
# Summary of the method: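 Turnover of Luciferin-H (100uM, KM) by 10nM human CYP2C9 was measured over 60 min at 37C with NADPH regeneration; inhibitors and some substrates reduce luminescence. Data normalized to sulphaphenazole 57uM.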
# [12] = biological target: Cytochrome P450 3A4 (Homo sapiens) (UniProt P08684); test: qHTS Assay for Activators of Cytochrome P450 3A4 (AID 885); further: nearly all actives have a fitted effect of over 65% in size
# Chain of Cytochrome P450 3A4 (Homo sapiens) (P08684 whole entry, looked up): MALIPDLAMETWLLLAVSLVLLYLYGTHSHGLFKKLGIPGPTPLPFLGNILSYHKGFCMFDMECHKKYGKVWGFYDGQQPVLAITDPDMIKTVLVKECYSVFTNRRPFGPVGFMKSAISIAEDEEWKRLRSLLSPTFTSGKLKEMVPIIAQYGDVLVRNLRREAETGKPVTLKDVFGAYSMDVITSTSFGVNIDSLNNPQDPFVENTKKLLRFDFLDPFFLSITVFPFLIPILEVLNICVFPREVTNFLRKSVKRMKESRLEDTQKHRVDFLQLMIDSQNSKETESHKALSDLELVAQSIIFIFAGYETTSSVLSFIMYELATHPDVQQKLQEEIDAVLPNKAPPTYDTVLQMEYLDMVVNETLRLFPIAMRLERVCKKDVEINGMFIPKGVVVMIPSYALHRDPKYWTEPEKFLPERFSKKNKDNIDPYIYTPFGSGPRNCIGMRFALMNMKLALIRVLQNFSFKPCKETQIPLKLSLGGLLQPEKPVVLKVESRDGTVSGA
# Summary of the method: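 Using 20nM recombinant human CYP3A4 in potassium phosphate (200mM), substrate Luciferin-PPXE at 25uM, luminescent luciferin detection followed a 60-min RT NADPH reaction; data scaled to 57 uM ketoconazole.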
# [13] = qHTS assay for environmental chemicals that activate the Aryl hydrocarbon Receptor (AhR) signaling pathway (AID 651777); conditions: 1A2-DRE human hepatoma cells, luciferase, 24 h; activation: stronger effect = higher value; further: nearly all actives have a fitted effect of over 15% in size; further: potency means the concentration at half of the fitted maximal effect; on activation: % of control where 0% means no effect
# Summary of the method: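 AhR activation is scored as a rise in luciferase from a stable DRE–CYP1A2 promoter construct in human hepatoma cells. Treatment lasts 24 hr at 37 C; detection uses One-Glo after 30 min at room temperature.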
# [14] = biological target: Peroxisome proliferator-activated receptor alpha (Homo sapiens) (UniProt Q07869); test: qHTS assay for small molecule agonists of the peroxisome proliferator-activated receptor alpha (PPARalpha) signaling pathway (AID 651778); conditions: PathHunter PPARalpha complementation, chemiluminescence, 6 h; max response: stronger effect = higher value; further: % of control where 0% means no effect
# Chain of Peroxisome proliferator-activated receptor alpha (Homo sapiens) (Q07869 whole entry, looked up): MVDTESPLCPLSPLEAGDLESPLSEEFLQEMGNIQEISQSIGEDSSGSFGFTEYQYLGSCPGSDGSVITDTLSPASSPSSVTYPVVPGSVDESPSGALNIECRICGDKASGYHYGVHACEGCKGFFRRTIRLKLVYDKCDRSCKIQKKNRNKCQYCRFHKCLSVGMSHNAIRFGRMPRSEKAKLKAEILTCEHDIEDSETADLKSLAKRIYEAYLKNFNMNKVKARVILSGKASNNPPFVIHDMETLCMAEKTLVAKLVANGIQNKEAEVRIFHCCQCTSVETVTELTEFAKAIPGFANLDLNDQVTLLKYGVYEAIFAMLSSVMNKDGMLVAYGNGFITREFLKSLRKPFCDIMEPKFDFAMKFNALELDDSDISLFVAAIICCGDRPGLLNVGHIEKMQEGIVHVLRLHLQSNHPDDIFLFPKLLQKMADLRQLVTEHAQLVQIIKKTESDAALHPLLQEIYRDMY
# Summary of the method: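 Chemiluminescence from complemented enzyme reported PPARalpha activation in cells after 6 hr of compound treatment at 37 C. The detection reagent was incubated for 60 min at room temperature, and compounds were scored as agonists.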
# [15] = qHTS assay for cell viability of HEK293 cells (AID 743288); conditions: ATP luminescence (CellTiter-Glo), 18 h; max response: stronger effect = lower value; further: potency means the concentration at half of the fitted maximal effect; nearly all actives have a fitted effect of over 50% in size
# Summary of the method: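 Viable-cell counts were inferred from luciferase-based ATP content in HEK293 cells seeded at 2,000/well, pre-incubated ≥5 h, then dosed with DMSO-solubilised compounds for 18 h at 37 C.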
# [16] = qHTS assay for cell viability of the p53RE-bla HCT-116 cell line (AID 743292); further: potency means the concentration at half of the fitted maximal effect; nearly all actives have a fitted effect of over 55% in size
# Summary of the method: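 Quantitative high-throughput format: compounds in DMSO were pinned onto p53RE-bla HCT-116 cells (4,000/well) and incubated 16 h at 37 C. Total intracellular ATP, read by CellTiter-Glo luminescence, reflects viable cell number.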
# [17] = qHTS assay for small molecule disruptors of the mitochondrial membrane potential - 1 hr assay (AID 651754; calls by dose curve; further: potency means the concentration at half of the fitted maximal effect; nearly all actives have a fitted effect of over 35% in size)
# Summary of the method: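 Loss of mitochondrial potential shifts the cationic dye from red mitochondrial aggregates to green cytoplasmic monomers. Cells (HepG2) are treated with compound for 1 hr before a 30 min dye incubation at 37C.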
# [18] = qHTS assay for small molecule disruptors of the mitochondrial membrane potential - 5 hr assay (AID 651755; calls by dose curve; further: potency means the concentration at half of the fitted maximal effect; nearly all actives have a fitted effect of over 40% in size)
# Summary of the method: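 Membrane-potential dye readout: red aggregate (540 ex/590 em) versus green monomer (490 ex/535 em) fluorescence after 30 min dye loading, following 5 hr compound exposure at 37C of overnight-plated HepG2 cells.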
# [19] = qHTS Assay for Identifying Gametocytocidal Compounds (AID 743244); further: potency means the concentration at half of the fitted maximal effect; conditions: P. falciparum 3D7 stage III-V gametocytes, alamarBlue, 72 h; max response: stronger effect = lower value
# Summary of the method: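 Viability read-out was resazurin reduction (alamarBlue, 24 h) measured at Ex 525/Em 598 nm. Beforehand, late-stage (III-V) 3D7 P. falciparum gametocytes at 20,000 cells/well were incubated with compound 72 h at 37C under 5% CO2.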
smiles,measurement,setting,value
C[C@H]1[C@@H](CCC(=O)Nc2ccc(F)cc2)O[C@@H]2O[C@]3(C)CC[C@@H]4[C@H](C)CC[C@@H]1[C@@]24OO3,remaining parasite growth % (stronger effect = lower value),[1],-0.086%
same,"activity, percent of control",[2],0.199%
same,"remaining proliferation (% of control), lower = more inhibition",[3],0.121%
CNC(=O)Oc1cc(C)c(C=Cc2cncc(C(=O)NC)c2)c(C)c1,Potency,[4],654 nM (active)
same,outcome,[5],inactive
COc1cccc(N2C(=O)NC(=O)/C(=C\c3ccc([N+](=O)[O-])s3)C2=O)c1,Potency,[6],8.49 µM (active)
same,Potency,[7],37.9 µM (active)
O=C(O[C@@H]1Cc2c(O)cc(O)cc2O[C@@H]1c1cc(O)c(O)c(O)c1)c1cc(O)c(O)c(O)c1,Potency,[8],12.6 µM (active)
COc1cc(O)c2c(c1)/C=C/C[C@H](O)[C@H](O)C(=O)/C=C\C[C@H](C)OC2=O,Potency,[4],2440 nM (active)
CC/C(=C(\c1ccc(O)cc1)c1ccc(OCCN(C)C)cc1)c1ccccc1,Potency,[9],inactive
same,Potency,[10],25.1 µM (active)
C[C@H](Br)C(=O)c1ccc2cc(Br)c3ccccc3c2c1,"activity change, negative = inhibition",[11],58.8% [at 11.4 µM] (inactive)
C[C@@]12CC[C@@H]3c4ccc(O)cc4CC[C@H]3[C@H]1CC[C@H]2O,Potency,[11],inactive
Cc1c2ccccc2c(C)c2c1ccc1ccccc12,Potency,[12],inactive
same,Potency,[13],25.1 µM (active)
CCC[CH2][Sn]([CH2]CCC)([CH2]CCC)[O]C(=O)c1ccccc1,activation,[13],-10.5% (inactive)
same,max response,[14],-0.767% (inactive)
same,Potency,[10],3.98 µM (active)
same,Potency,[15],7.08 µM (active)
same,Potency,[16],6.31 µM (active)
Cc1c(N)cccc1N,Potency,[12],inactive
same,Potency,[17],37.6 µM (active)
same,Potency,[18],37.6 µM (active)
CC(C)C[C@H](NC(=O)N1CCCCCC1)C(=O)N[C@H](Cc1cn(C)c2ccccc12)C(=O)N[C@H](Cc1ccccn1)C(=O)O,Potency,[11],6.31 µM (active)
O=C(Nc1ccccc1)c1ccccc1O,Potency,[13],44.7 µM (active)
COC(C(=O)C(O)C(C)O)C1Cc2cc3cc(OC4CC(OC5CC(O)C(O)C(C)O5)C(O)C(C)O4)c(C)c(O)c3c(O)c2C(=O)C1OC1CC(OC2CC(OC3CC(C)(O)C(O)C(C)O3)C(O)C(C)O2)C(O)C(C)O1 (configuration not stated),Potency,[19],1.12 µM (active)
C=Cc1c(C)c2cc3nc(cc4[nH]c(cc5nc(cc1[nH]2)C(C)=C5CCC(=O)OC)c(CCC(=O)O)c4C)[C@@]1(C)C3=CC=C(C(=O)OC)[C@H]1C(=O)OC,Potency,[19],0.894 µM (active)
